Reference: PubChem BioAssay AID1347076 (National Center for Advancing Translational Sciences (NCATS), 2019)
In all, about 400,000 compounds went through this assay and about 13,000 (3.2%) were called active. About 18% were inconclusive and are not listed. Shown is part of a subset that was picked to be rich in actives. Values without a mark were called inactive. Calls follow the shape of the dose curve; as a rule, active = well fitted cell-killing curve with a large enough effect; inconclusive = small, poorly fitted or top-dose-only effect, or effect the other way; inactive = flat fitted curve, though single readings scatter.

test: qHTS assay for MDR1-selective chemotherapeutics: Primary screen using the drug-selected MDR subline cells KB-V1; conditions: KB-V1 MDR cells viability, CellTiter-Glo, 72 h; series mostly up to 46.1 µM; activity change, negative = cytotoxicity: at the top concentration; also: nearly all actives have a fitted effect of over 60% in size
Summary of the method: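 KB-V1 MDR subline cells in DMEM (phenol-red free, 10% FBS) exposed to compounds in qHTS concentration series for 72 h at 37 degrees C. Viability read by CellTiter-Glo luminescence; concentration-effect curves fitted after normalization and correction.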
% is scaled to controls: 0 for no effect and ±100 for the full control effect; potency is read from the fitted curve at half-maximal effect.

SMILES	activity change, negative = cytotoxicity [%]	Potency
CCOc1ccc(NC(=O)Nc2ccc(N(C)C(C)=O)cc2)cc1	9.89	–
CCOc1cc(N2CCOCC2)c(OCC)cc1NC(=O)c1ccc(C)s1	2.44	–
CC(C)(C)NC(=O)C(CCc1ccccc1)n1c(=O)c(-c2ccccc2)nc2ccccc21 (stereo unspecified)	-14	–
CC(=O)Nc1ccc2nc(SCCOc3cc(C)cc(C)c3)sc2c1	-6.54	–
CCOC(=O)[C@]12CCCC=C1N(Cc1ccc3c(c1)OCO3)C(=O)[C@H](CC(=O)N1CCN(C(=O)c3ccco3)CC1)C2	0	–
CCOC(=O)C1=C(C)Nc2nc3ccccc3n2C1c1cccs1 (stereo unspecified)	–	3.26 µM (active)
O=C(COC(=O)/C=C/c1ccc(Cl)cc1)NC1CCS(=O)(=O)C1 (stereo unspecified)	16.4	–
CCC(Oc1ccccc1)C(=O)OCC(=O)Nc1c(C)nn(-c2ccccc2)c1C (stereo unspecified)	19.3	–
CCc1nc2c(OCc3cccc(OC)c3)cccn2c1N(C)C(=O)C(C)C	-5.47	–
O=C(CSc1ccc(-c2ccc(F)cc2)nn1)Nc1ccc2c(c1)OCCO2	-21	–
CCCCOC(=O)c1ccc(NC(c2ccc(C)cc2)P(=O)(OC)OC)cc1 (stereo unspecified)	-7.03	–
COc1ccc(OC)c(NC(=O)CSC2=Nc3ccccc3C3=NC(CC(=O)NCCc4ccccc4)C(=O)N23)c1 (stereo unspecified)	11	–
NC(=O)C1(N2CCCC2)CCN(Cc2ccccc2)CC1	-12.1	–
CCc1nc2c(OCCC3CCCCC3)cccn2c1N(C)C(=O)c1ccco1	0.295	–
Clc1ccc(-n2nnnc2CN2CCCCC2)cc1Cl	–	13 µM (active)
Cc1cccc(-c2nc(SCC(=O)Nc3cc(C)on3)c3c(=O)n(C)c(=O)n(C)c3n2)c1	8.61	–
CCCCCC(=O)N1C[C@H](O)[C@@H](n2cc(COC(=O)c3ccccc3)nn2)C[C@@H]1c1ccc(C)cc1	8.62	–
CCOCCCNC(=O)C(NC(=O)CNC(=O)c1ccccc1)c1ccc(C)cc1 (stereo unspecified)	0.549	–
Cc1cc2nc(-c3ccco3)c(Cc3cccc(F)c3)n2c(C)c1Br	11.8	–
CCc1ccc(-c2nn(-c3ccccc3C)cc2C(=O)N2CCN(C3CCS(=O)(=O)C3)CC2)cc1 (stereo unspecified)	–	14.6 µM (active)
CC(=O)C[C@@H]1OC[C@H](CO)N1S(=O)(=O)c1ccc(C)cc1	-0.307	–
Cc1ccc(C(NC(=O)C2CCN(CCOc3ccc(Cl)cc3Cl)CC2)c2ccccn2)cc1 (stereo unspecified)	0.551	–
C[C@@H]1CCCCO[C@H](CN(C)Cc2ccccc2)[C@@H](C)CN([C@H](C)CO)C(=O)c2cc(NS(=O)(=O)c3ccc(Cl)cc3)ccc2O1	-12.7	–
O=C(N/N=C/c1cccc(Br)c1)c1ccc(N2CCCC2=O)cc1	–	16.4 µM (active)
Cc1nn(-c2ccccc2)c(C)c1/C=C/C(=O)OC(C)C(N)=O (stereo unspecified)	–	23.1 µM (active)
CCc1ccc(NC(=O)c2ccc(Cn3cc([N+](=O)[O-])cn3)cc2)cc1	–	4.61 µM (active)

SMILES	activity change, negative = cytotoxicity [%]	Potency
NC(=O)c1c(NC(=O)CSc2nnc(-c3ccco3)n2N)sc2c1CCCC2	-7.89	–
O=C(COc1ccc2c(C(F)(F)F)cc(=O)oc2c1)Nc1ccc2c(c1)OCCO2	0	–
COc1ccc(CCNC(=O)CCCCn2c(=O)c3ccccc3n(Cc3ccccc3C)c2=O)cc1OC	-3.1	–
CCNC(=O)C1(C)CCN(C(=O)c2ccccc2)C1 (stereo unspecified)	1.66	–
CC(C)c1ccc(NC(=O)c2cc(S(=O)(=O)N3CCc4ccccc4C3)ccc2F)cc1	-14.2	–
Cc1ccc(-c2nc(-c3cccnc3)sc2CC(=O)Nc2ccc(C)c(Cl)c2)cc1	–	8.2 µM (active)
CCOC(=O)c1c(NC(=O)CSc2nnc(CN3CCOCC3)n2C)sc2c1CCCC2	–	5.8 µM (active)
Cc1ccccc1NC(=O)Cc1nc(COC(=O)CNC(=O)c2ccc(Cl)cc2Cl)cs1	19.5	–
CCOC(=O)[C@]12CCCC=C1N(CCC1=CCCCC1)C(=O)[C@H](CC(=O)N1CCOCC1)C2	-33	–
O=C(COC(=O)c1cncc(Br)c1)Nc1ccc(S(=O)(=O)N2CCOCC2)cc1	19.1	–
COc1cccc(CNC(=O)c2nnn(CC(=O)Nc3cc(Cl)ccc3C)c2N)c1	2.29	–
CCCCCc1c(C)nc(N2CCN(Cc3ccc4c(c3)OCO4)CC2)[nH]c1=O	8.37	–
O=C(Nc1ccc(F)cc1)Nc1nnc([C@H]2C[C@H](O)[C@@H](CO)O2)s1	3.14	–
CN(C)CCNC(=O)c1cccc(-c2cnc3c(NC=O)cc(-c4cccc(C(F)(F)F)c4)cn23)c1	–	14.6 µM (active)
CCn1c(SCC(=O)NCC2CCCO2)nc2ccccc21 (stereo unspecified)	19.3	–
COc1ccc(CN2C[C@H]3CON(C)[C@H]3C[C@H]2c2ccc(-c3cccc(F)c3)cc2)cc1	0.771	–
CCOc1ccc(NS(=O)(=O)c2ccc(C(=O)NCC3CCCO3)cc2)cc1 (stereo unspecified)	-27.3	–
CCCCc1ccc(S(=O)(=O)NC(=O)C2(C)CCN2C(=O)c2ccccc2)cc1 (stereo unspecified)	-1.95	–
Cc1nnc(SCC(=O)NCc2ccccc2Cl)c2nn(-c3ccccc3)c(C)c12	-5.48	–
COc1ccc(C)cc1-n1c(-c2ccc(C)cc2)cc2c1CC(C)(C)CC2=O	-3.87	–
COc1ccc(NC(=O)CSc2nc(NS(=O)(=O)c3ccc(C)cc3)cc(=O)[nH]2)cc1	–	3.66 µM (active)
CN(C)c1ccc(/C=C/c2sc3ccccc3[n+]2CCCCBr)cc1	-5.39	–
Cc1nn(-c2ccccc2)c(C)c1NC(=O)COc1ccc(Cl)cc1Cl	–	2.31 µM (active)
Cc1cccc(N(CC(O)CN(C)C)S(=O)(=O)c2ccccc2)c1 (stereo unspecified)	-14.7	–
COc1ccc(CCNc2nc(-c3ccc(F)cc3)cc(C(F)(F)F)n2)cc1OC	0	–
O=C(CCc1ccccc1)NCc1ccc2c(c1)CCN2C(=O)c1ccccc1	17.5	–

SMILES	activity change, negative = cytotoxicity [%]	Potency
Cc1ccc2nc(CN3CCN(S(=O)(=O)c4ccc(C)c(C)c4)CC3)oc2c1	15	–
C=CCNc1ncnc2ccc(Br)cc12	–	20.6 µM (active)
CCCCc1nc2ccc(F)cc2cc1C	-2.71	–
Cn1c(=O)c2c(nc(NCCc3ccccc3)n2Cc2ccccc2Br)n(C)c1=O	8.3	–
CCCNC(=O)C1(C)CCN1C(=O)Cc1ccc(-c2ccccc2)cc1 (stereo unspecified)	-9.32	–
COc1cccc(CNc2nc(NCc3cccs3)nc3ccsc23)c1	-10.1	–
CN(C)C(=O)COC(=O)c1cccc(S(=O)(=O)N2CC3(C)CC2CC(C)(C)C3)c1 (stereo unspecified)	-7.77	–
Cc1cccc(/C=N/NC(=O)CNc2cccc3ccccc23)n1	–	14.6 µM (active)
CC1CCCC(NC(=O)COC(=O)c2ccccc2C(=O)N(C)C2CCCCC2)C1C (stereo unspecified)	-16.4	–
Cc1ccccc1-c1nc(CS(=O)(=O)CC(=O)Nc2cc(Cl)cc(Cl)c2)c(C)o1	0	–
Cc1ccc(C(O)P(=O)(OC(C)C)c2ccc(N(C)C)cc2)cc1 (stereo unspecified)	-1.44	–
COc1ccc(NC(=O)C2(C)Cc3c(-c4ccc(C(N)=O)cc4)ccnc3O2)cc1 (stereo unspecified)	-8.96	–
CCOC(=O)c1c(NC(=O)CSc2nnc(Cc3csc(N)n3)n2C)sc(C)c1C	4.84	–
COc1ccccc1N1CCN(C2C(=O)c3ccccc3N2C(C)=O)CC1 (stereo unspecified)	1.8	–
COc1ccc(Cl)cc1NC(=O)COC(=O)C(CC(C)C)N1C(=O)C2CC=CCC2C1=O (stereo unspecified)	–	10.3 µM (active)
CN(CC(=O)O)S(=O)(=O)c1ccc2oc3ccccc3c2c1	10.8	–
CS(=O)(=O)N(CC(=O)NCc1ccco1)c1ccc2c(c1)OCO2	-9.81	–
CCn1cc(C(=O)N(C)Cc2ccccc2)c(=O)c2cc(S(=O)(=O)N3CCCCCC3)ccc21	0	–
CCOc1ccc(Nc2nc3c(S(=O)(=O)c4cccc(Cl)c4)nnn3c3ccsc23)cc1	1.29	–
COc1ccc(C(=O)NNC(=S)NC(=O)c2ccccc2)cc1	-22.6	–
COc1cccc(/C=N/NC(=O)c2cccc([N+](=O)[O-])c2)c1OS(=O)(=O)c1ccc(C)cc1	–	16.4 µM (active)
CCCNC(=O)c1cc(C2CCCN(C(=O)c3ccc4c(c3)CCO4)C2)on1 (stereo unspecified)	2.38	–
O=C(Nc1ccc(F)cc1)c1ccc(S(=O)(=O)NCc2cccnc2)cc1	0	–
CCOc1ccc(NC(=O)C2CCN(S(=O)(=O)c3cc(-c4noc(C)n4)ccc3C)CC2)cc1	-3.59	–
O=c1oc2c(CN3CCCCC3)c(O)ccc2c2c1CCCCC2	–	5.8 µM (active)
CN1CCN(C(=O)c2ccc(-c3cc4nc(NCc5cccnc5)n(C)c(=O)c4s3)cc2)CC1	-13.5	–

SMILES	activity change, negative = cytotoxicity [%]	Potency
O=C(C[C@H]1CC[C@@H](NC(=O)c2ccncc2)[C@@H](CO)O1)NCC1CC1	-2.33	–
CCCCc1ccc(S(=O)(=O)NC(=O)C2(C)CCN2C(=O)c2c(C)noc2C)cc1 (stereo unspecified)	-17.6	–
CS(=O)(=O)/C(C#N)=C/c1cccn1S(=O)(=O)c1ccc([N+](=O)[O-])cc1	14.5	–
COc1ccc(/C=C/C(=O)c2cc(Br)ccc(=O)c2O)cc1	–	14.6 µM (active)
Cc1ccc2nc(-c3ccco3)c(Cc3cccc(Cl)c3)n2c1	1.67	–
O=[N+]([O-])c1ccc(NCCCN2CCOCC2)c(Cl)c1	-4.73	–
Fc1cccc(Cc2c(-c3cccc(Cl)c3)nc3ccc(Br)cn23)c1	11.4	–
CC(C)CC(=O)Nc1cc(C(F)(F)F)ccc1N1CCOCC1	-6.92	–
CC1CCN(c2ccc([N+](=O)[O-])c(SCCO)c2)CC1	-1.25	–
COC(=O)c1ccccc1S(=O)(=O)Nc1ccc(OC)cc1	0	–
Cc1cccc(NC(=O)C2CCN(C(=O)NC3CCCCC3)CC2)c1	-27.3	–
CC(=O)Nc1ccc(NC(=O)CSCc2cnn(-c3ccccc3)c2-n2cccc2)cc1	-13.4	–
Cc1ccc2[nH]c(=O)c(CN(CCCN(C)C)C(=O)Nc3cccc(Cl)c3)cc2c1	–	18.4 µM (active)
Cc1onc(-c2ccccc2)c1C(=O)NNC(=S)NC(=O)c1ccc(F)cc1	-9.36	–
COc1ccc(C)cc1N(CC(=O)N1CCCC1)S(=O)(=O)c1ccccc1	-5.7	–
CN(c1ccccc1)S(=O)(=O)c1ccc(NC(=O)COc2ccccc2)cc1	-39.9	–
COc1cccc(-c2ccc(SCC(=O)N3CCN(c4ccccc4)CC3)nn2)c1	–	14.6 µM (active)
COCCCn1cc(CN2CC(N(C)C)CS2(=O)=O)nn1 (stereo unspecified)	-8.55	–
CCC1(C)CC(=O)c2c(ccc3oc(C(=O)Nc4ccc(C(C)=O)cc4)c(C)c23)O1 (stereo unspecified)	-20.1	–
C(=Nc1ccc(/C=C/c2ccnc3ccccc23)cc1)c1cc2c3c(c1)CCCN3CCC2	-3.26	–
COc1ccc(N2c3ccccc3CN(Cc3ccccc3)[C@@H](C)[C@H]2Cc2ccc(-c3ccccc3)cc2)cc1	2.89	–
CC(=O)Nc1cccc(C(=O)OCC(=O)Nc2nnc(-c3ccccc3)o2)c1	29	–
Brc1nc2ncnc(NCc3ccco3)c2[nH]1	-7.71	–
